Results filed as inconclusive are left out. The source made the active and inactive calls. Calls come from the whole dose curve; as a rule, active = well fitted curve in the direction sought with a large enough effect; inconclusive = small, poorly fitted or top-dose-only effect, or another doubt; inactive = no such curve, though single readings can be large; an effect the other way counts as inactive or inconclusive.
Experiment: qHTS for Inhibitors of Plasmodium falciparum (HB3) proliferation (AID 504318);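 note: 0% = DMSO vehicle and -100% = artemisinin control; nearly all actives have a fitted effect of over 60% in size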
Details: P. falciparum HB3 in erythrocytes, SYBR Green DNA, 72 h; series mostly up to 7.21 µM; activity change, negative = inhibition: at the top concentration
In short: (§1)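 Parasite growth measured as SYBR Green DNA fluorescence (ex 485, em 535 nm) after overnight lysis following 72 h culture at 37 °C, 0.3% parasitemia, 2.5% hematocrit. Values normalized against DMSO and 0.29 uM artemisinin controls, with plate-stack correction.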

Activity change, negative = inhibition, inactive:
CC1=C[C@]2(O[C@H](COc3ccccc3)C1)C(=O)N(C)c1ccccc12 -12.4%, COc1cccc([C@@H]2Oc3ccc(OC)cc3C(=O)[C@@H]2OC(=O)Nc2cc(OC)c(OC)c(OC)c2)c1 -12.1%, COC(=O)C(C(=O)OC)[C@@H]1O[C@@]23COC=C[C@]2(C)[C@@H]3c2ccccc21 -12.5%, CCC12C=C(C=Cc3ccccc3)C(CC)(C1)C(c1ccccc1)CC2=O (stereo not drawn) -8.78%, COc1ccc2c(c1)CO[C@H]([C@H](O)CO)[C@H]2C=CC#Cc1ccc(C(C)(C)C)cc1 -10.9%, O=c1oc2ccccc2c2c1[C@H]1O[C@](c3ccsc3)(Cc3ccccc31)O2 6.92%, O=C1CCCC2=C1[C@H]1O[C@](c3ccsc3)(Cc3c1ccc1ccccc31)O2 -14.4%, CC1(C)CC(=O)C2=C(C1)O[C@@]1(c3ccsc3)Cc3cc(C#N)ccc3[C@H]2O1 -10.8%, COc1ccc(COC(=O)NN=C2C[C@@H](O)[C@@H](O)[C@@H]3[C@H]4C(=O)N([C@@H](C)c5ccccc5)C(=O)[C@@H]4CC[C@H]23)cc1 -7.81%, COC(=O)C1=C(C(=O)OC)[C@@H]2N(C)c3ccccc3[C@@]23C[C@@H](C(=O)OC)N(C(=O)NCCBr)C3=N1 -6.22%, CC(=O)C1=C(C)N(CCC=Cc2ccccc2)C(=O)NC1c1ccccc1 (stereo not drawn) -10.6%, COc1cccc([C@@H]2Oc3ccc(Br)cc3C(=O)[C@@H]2O)c1 -10.5%

Potency, inactive:
CC(=O)C1=C(C)N(Cc2ccccc2)C(=O)NC1CCc1ccccc1 (stereo not drawn)

Experiment: qHTS for Inhibitors of Plasmodium falciparum (CP250) proliferation (AID 504320);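 note: plate controls were DMSO vehicle for no effect and 0.29 µM artemisinin control for full effect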
Details: P. falciparum CP250 in erythrocytes, SYBR Green DNA, 72 h; series mostly up to 6.7 µM; activity change, negative = inhibition: at the top concentration
In short: as §1

Activity change, negative = inhibition, inactive:
CCc1cc2c(nc1CC)CCN(CCC(C)=NOCC[C@@H]1C=C[C@H](OC(C)=O)[C@@H](COC(C)=O)O1)C2 8.45%, COCCN1C(=O)CC[C@@]23C1=NC(C(=O)OC)=C(C(=O)OC)[C@@H]2N(CC=C(C)C)c1ccccc13 -2.19%, COc1ccc([C@]23Cc4ccccc4[C@H](O2)c2c(cc(-c4ccccc4)oc2=O)O3)cc1 -1.1%, COC(=O)C1=C(C(=O)OC)[C@@H]2N(C)c3ccccc3[C@@]23CCC(=O)N(Cc2ccc(OC)cc2)C3=N1 -0.283%, C[C@]12C[C@@](C)(C=C1C=Cc1ccc(C(F)(F)F)cc1)C(=O)C[C@H]2c1ccc(C(F)(F)F)cc1 -1.61%, COCC=CC1=CC2=CC(=O)C(C)(OC(=O)c3cnc4ccccc4n3)C(=O)C2=CN1CCc1c[nH]c2ccccc12 (stereo not drawn) -0.85%, COc1cccc([C@H]2Oc3ccc(OC)cc3C(=NO[C@H](C)CN3CCCc4nc(C)c(C)cc43)[C@H]2O)c1 -13.6%, CC1(OC(=O)c2ccc(Cl)nc2)C(=O)C=C2C=C(c3ccsc3)OC=C2C1=O (stereo not drawn) -4.47%, CC(=O)O[C@@H]1C(CO[Si](C)(C)C(C)(C)C)=C(Br)C(=O)[C@@H]2O[C@]12C 4.07%, C#CC1(O)C2C=C(OC)C(=O)C1C(c1ccccc1)C2C (stereo not drawn) 6.91%, COc1ccc([C@]23Cc4cc(OC)c(OC)cc4[C@H](O2)c2c(cc(C)oc2=O)O3)cc1 1.91%, COc1ccc(N2C(=O)N3[C@H](c4ccccc4)[C@@H](C)C[C@H]4c5ccccc5C[C@]43C2=O)cc1 3.4%, Cc1cc2c(c(=O)n1Cc1ccccc1)[C@H]1O[C@](CCCCN3C(=O)c4ccccc4C3=O)(Cc3cc(C#N)ccc31)O2 1.56%, C=CC[C@@H]1C=CC(ON=CC[C@@H]2C=C[C@@H](OC(C)=O)[C@@H](COC(C)=O)O2)[C@H](CO)O1 (stereo partly drawn) 1.29%, C[C@@H](c1ccccc1)N1C(=O)[C@@H]2[C@H]3[C@H](O)[C@H](O)CC(=NOC[C@@H](O)COCc4ccco4)[C@H]3CC[C@H]2C1=O 4.12%, CCOC(=O)CCN1C(=O)[C@@H]2[C@H]3[C@H](O)[C@H](O)CC(=NOCc4ccccc4)[C@@H]3CC[C@H]2C1=O -2.26%, CC1=CC[C@@H](COc2ccccc2)O[C@@]2(C1)C(=O)N(CC1CC1)c1ccccc12 2.15%, COC(=O)C1=C(C)N(CC2CC2)C(=O)NC1c1ccc(Br)cc1 (stereo not drawn) 0.806%, C[C@@H]1C=CCC(=O)N2[C@H](CC(=O)N[C@@H]1c1ccccc1)C[C@@H](C)[C@@H]2c1ccccc1 7.65%, COc1ccc(COC(=O)NN=C2C[C@@H](O)[C@@H](O)[C@@H]3[C@H]4C(=O)N(C5CCCCC5)C(=O)[C@@H]4CC[C@H]23)cc1 5.12%, CC1=C[C@]2(O[C@H](COc3ccccc3)C1)C(=O)N(C)c1ccccc12 0.513%, COC1=C(C(=O)c2ccccc2)C(=O)[C@@]2(CC=C(C)C)CC(C#N)C[C@@]1(CC=C(C)C)C2=O (stereo partly drawn) 1.54%, COc1cccc([C@@H]2Oc3ccc(OC)cc3C(=O)[C@@H]2OC(=O)Nc2cc(OC)c(OC)c(OC)c2)c1 3.55%, COC(=O)C(C(=O)OC)[C@@H]1O[C@@]23COC=C[C@]2(C)[C@@H]3c2ccccc21 0.688%, CCC12C=C(C=Cc3ccccc3)C(CC)(C1)C(c1ccccc1)CC2=O (stereo not drawn) 1.01%, CC1=CC[C@@H](COc2ccccc2)O[C@@]2(C1)C(=O)N(Cc1ccc(F)cc1)c1ccccc12 -4.05%, COc1ccc2c(c1)CO[C@H]([C@H](O)CO)[C@H]2C=CC#Cc1ccc(C(C)(C)C)cc1 -0.637%, N#Cc1ccc2c(c1)C[C@]1(CCCCN3C(=O)c4ccccc4C3=O)Oc3cc(-c4ccccc4)oc(=O)c3[C@H]2O1 0.0254%, O=c1oc2ccccc2c2c1[C@H]1O[C@](c3ccsc3)(Cc3ccccc31)O2 1.49%, O=C1CCCC2=C1[C@H]1O[C@](c3ccsc3)(Cc3c1ccc1ccccc31)O2 1.6%, CC1(C)CC(=O)C2=C(C1)O[C@@]1(c3ccsc3)Cc3cc(C#N)ccc3[C@H]2O1 6.33%, COc1cccc([C@@H](NC(=O)C(F)(F)F)[C@@H]2CCCC=C2c2ccccc2)c1 8.64%, Oc1ccc2c(c1-c1c(O)c(Br)cc3c1CCCC3)CCCC2 1.55%, COc1ccc(COC(=O)NN=C2C[C@@H](O)[C@@H](O)[C@@H]3[C@H]4C(=O)N([C@@H](C)c5ccccc5)C(=O)[C@@H]4CC[C@H]23)cc1 -0.154%, COC(=O)C1=C(C(=O)OC)[C@@H]2N(C)c3ccccc3[C@@]23C[C@@H](C(=O)OC)N(C(=O)NCCBr)C3=N1 5.65%, CC(=O)C1=C(C)N(CCC=Cc2ccccc2)C(=O)NC1c1ccccc1 (stereo not drawn) -15.3%, C[C@H]1CC[C@H]2C(=O)N(Cc3ccccc3)C[C@@H](O)CN2[C@H]1c1cccc(Br)c1 -16%, C=C(CCN1C=C(C(=O)OCC)C(c2ccccc2)NC1=O)c1ccc(Cl)cc1 (stereo not drawn) -3.62%, COc1cccc([C@@H]2Oc3ccc(Br)cc3C(=O)[C@@H]2O)c1 0.953%

Potency, inactive:
CC(=O)C1=C(C)N(Cc2ccccc2)C(=O)NC1CCc1ccccc1 (stereo not drawn)

Source: PubChem BioAssay (NCATS)
